Assay outcomes (PubChem)
Rows were chosen to be rich in hits. Some 2% of all compounds tested hit in one or more screens of this group.
Arbovirus inh = antivirals against arbovirus infection, primary screen, cell-based, full library, 10K replicate subset; actives 0.37% (n = 200,000); arbovirus infection cell-based antiviral screen; inhibition, % at 10 µM; in the data active = inhibition above about 30%
Efa HMGR inh = inhibitors of E. faecalis class II HMGR, primary screen, biochemical, Enterococcus faecalis; inhibition, % at 10 µM; actives 0.41% (n = 190,000); purified E. faecalis HMGR, NADPH absorbance 340 nm kinetic; AID 1066, 2008;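 active = inhibition above a set limit, the median over all tested compounds plus 3 SD, cut at about 9.5% in these data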;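 note: enzyme runs in reverse so mevalonate oxidation gives rising NADPH absorbance; 0% = complete reaction with DMSO and 100% = background rate lacking mevalonate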
Hsp70 activator = Hsp70 transcriptional activators, primary screen, cell-based, HeLa, Hsp70 promoter luciferase, luminescence, 10 µM; AID 1203, 2008; actives 0.04% (n = 200,000); HeLa Hsp70 promoter luciferase reporter; scaled: vehicle 0, proteasome-inhibitor control 100%; activation, % at 10 µM;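 active = activation above the mean across all tested compounds plus 3 SD, cutoff set per campaign, cut at about 5.5% in these data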;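 note: 100% = MG132 at 30 µM as the positive control and 0% = DMSO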
PKD1 kinase inh = inhibitors of human PKD1 kinase, biochemical, fluorescence polarization; Serine/threonine-protein kinase D1 (Homo sapiens), Q15139; PKD1 kinase fluorescence polarization assay; inhibition, % (no concentration beside the values); actives 0.056% (n = 200,000); AID 797, 2007; in the data active = inhibition above about 50%
Wee1 stabilizer = Wee1 degradation inhibitors, primary screen, cell-based, HeLa, Wee1K328M-luciferase, luminescence. HeLa Luc-Wee1K328M stability; 100% = proteasome inhibitor MG132 effect. actives 1.2% (n = 220,000). reporter increase, % at 5 µM. Wee1-like protein kinase (Homo sapiens), P30291. AID 1321, 2008;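 active = activation above the mean of all tested compounds plus 3 SD, set per screening run, cut at about 8.8% in these data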;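 note: cells exposed to compound for 20 h before luminescence read; 0% = DMSO alone and 100% = MG132 at 30 µM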
* = called active by the depositor.

`CCc1ccccc1S(=O)(=O)Cc1ccc(C(=O)NCc2cccs2)o1` gave Arbovirus inh 15, Efa HMGR inh 9.8*, Hsp70 activator 0, PKD1 kinase inh -3 and Wee1 stabilizer 0.
O=C(COC(=O)CCCN1C(=O)c2ccccc2C1=O)Nc1cc(Cl)cc(Cl)c1 was read as Arbovirus inh 0, Efa HMGR inh -2, Hsp70 activator 0, PKD1 kinase inh 1 and Wee1 stabilizer -1.
Screening Cc1cc(=O)nc2c3ccccc3n(CC(=O)Nc3ccccc3Br)n12 returned Wee1 stabilizer -1.
Screening COc1ccc(Nc2oc(-c3ccc(F)cc3)nc2C#N)cc1 returned Wee1 stabilizer 9.3*.
`C=CCn1c(C)nnc1SCC(=O)N1CCN(S(=O)(=O)c2ccccc2)CC1` gave Wee1 stabilizer -1.
For OC(CN1CCN(c2ccccc2)CC1)Cn1c2ccccc2c2ccccc21 (configuration not stated) the results were Arbovirus inh 14, Efa HMGR inh -1, Hsp70 activator 0, PKD1 kinase inh -6 and Wee1 stabilizer 2.
For Cc1nn2c(-c3ccccc3)c(-c3ccccc3)nc2[nH]c1=O the results were Arbovirus inh 32*, Efa HMGR inh -4, Hsp70 activator 0, PKD1 kinase inh -17 and Wee1 stabilizer 0.
Screening COc1ccc(/C=N/Nc2nc3ccccc3s2)cc1O returned Arbovirus inh -27, Efa HMGR inh -1, Hsp70 activator 0, PKD1 kinase inh 10 and Wee1 stabilizer 7.
Screening CS(=O)(=O)c1nsc2nc(=O)c(/C=C3\C=Nc4ccccc43)c(N)n12 returned Arbovirus inh 46*, Efa HMGR inh 1, Hsp70 activator 0, PKD1 kinase inh 2 and Wee1 stabilizer 0.
For CC(C)c1nn2c(N)c(/C=C3\C=Nc4ccccc43)c(=O)nc2s1 the results were Wee1 stabilizer 2.
`COc1ccc(NCc2nnc(SCCN3CCCCC3)n2-c2ccc(C)cc2)cc1` gave Arbovirus inh 9, Efa HMGR inh 17*, Hsp70 activator 0, PKD1 kinase inh -6 and Wee1 stabilizer -1.
`Cc1noc(C)c1C1(O)CCCCCCCCCCC1` gave Arbovirus inh 3, Efa HMGR inh 0, Hsp70 activator 0, PKD1 kinase inh 2 and Wee1 stabilizer 2.
Screening COc1cc(/C=C(/Sc2nnc(-c3ccc(F)cc3)o2)C(=O)O)ccc1OC(F)F returned Arbovirus inh 8, Efa HMGR inh 10*, Hsp70 activator 0, PKD1 kinase inh -7 and Wee1 stabilizer 2.
For CCOC(=O)c1c(C)[nH]c(C)c1C(=O)CSc1nncs1 the results were Arbovirus inh 4, Efa HMGR inh 10*, Hsp70 activator 0, PKD1 kinase inh -1 and Wee1 stabilizer -2.
Screening O=C(O)c1ccc(C(=O)c2ccc3c(c2)C(=O)N(CC2CCCO2)C3=O)cc1 (configuration not stated) returned Arbovirus inh -4, Efa HMGR inh 4, Hsp70 activator 0, PKD1 kinase inh -6 and Wee1 stabilizer 10*.
Screening Cc1ccc(/C=N/NC(=O)Cn2nc(C)c([N+](=O)[O-])c2C)o1 returned Wee1 stabilizer 9.6*.
Screening CCOc1ccc(CNc2ccc3c(c2)nc(C)n3C)cc1 returned Arbovirus inh 44*, Efa HMGR inh -3, Hsp70 activator 0, PKD1 kinase inh -2 and Wee1 stabilizer -1.
CCOC(=O)N1CCN(S(=O)(=O)c2ccc3[nH]cc(C(=O)O)c(=O)c3c2)CC1 was read as Arbovirus inh -3, Efa HMGR inh -9, Hsp70 activator 0, PKD1 kinase inh -10 and Wee1 stabilizer -3.
Screening CC[C@H](C)[C@@H](NC(=O)O[C@@H]1C(=O)c2cc(OC)ccc2O[C@H]1c1ccc(OC)c(Br)c1)C(=O)OC returned Arbovirus inh -1, Efa HMGR inh -8, Hsp70 activator 0, PKD1 kinase inh -4 and Wee1 stabilizer -1.
CN(CCNC(=O)CN1C(=O)CSc2ccc(S(=O)(=O)N3CCCC3)cc21)Cc1ccccc1 was read as Arbovirus inh -4, Efa HMGR inh 1, Hsp70 activator 0, PKD1 kinase inh -5 and Wee1 stabilizer 10*.
